The values that follow come from PubChem BioAssay AID720517 (National Center for Advancing Translational Sciences (NCATS), 2013).

Inconclusive results are not listed. A call without a number means that no potency is given here. Active and inactive are the calls of the source. Calls follow the shape of the dose curve; as a rule, active = well fitted activation curve with a large enough effect; inconclusive = small, poorly fitted or top-dose-only effect; inactive = flat fitted curve, though single readings scatter.

The test can be described thus: qHTS for Inhibitors of Cell Surface uPA Generation: FP59 Counterscreen for Cherry-picked Compounds. The note with it: FP59 anthrax toxin cytotoxicity counterscreen, cells; series mostly up to 115 µM. A general note: Quantitative high-throughput screening tests each substance at several concentrations.
Turning to `CC(C)(C)OC(=O)NCCCCCNC(=O)c1[nH]cnc1C(=O)Nc1ccc(Cl)cc1`, the Potency result was “inactive”.
The same measure for `CCCCOc1ccc(S(=O)(=O)N2CCCCC2)cc1`: “inactive”; for `CCN(CC)S(=O)(=O)c1cc(NC(=O)COC(=O)C2CCC2)ccc1C`: “inactive”.
Next, `CCN(CC)S(=O)(=O)c1ccc(NC(=S)Nc2ccc(F)cc2)cc1`: “inactive”.
The same measure for `COc1cc(CNCc2ccc3c(c2)OCO3)c([N+](=O)[O-])cc1OC`: “inactive”.
In the case of `CCOC(=O)N1CCc2c(sc3nc4n(c(=O)c23)N=C(C)CS4)C1`, the Potency result was “inactive”.
The same measure for `COc1ccc(NC(=O)c2nn(C)c3c2CS(=O)(=O)c2ccccc2-3)cc1`: “inactive”; for `CCN(CC(=O)NCc1ccc(F)cc1)CC(=O)Nc1ccccc1-c1ccccc1`: “inactive”.
The same measure for `O=C(c1cc2cc([N+](=O)[O-])ccc2s1)N1CCOCC1`: “inactive”; for `O=C(NCCCn1cccn1)C1CCC(=O)N(Cc2ccccc2F)C1` (stereo not given): “inactive”; for `CN(CCC#N)C(=S)Nc1ccc(Oc2ccccc2)cc1`: “inactive”.
The same measure for `CCCNC(=O)C1CCC(CNS(=O)(=O)c2ccc3c(c2)CC(C)N3C(C)=O)CC1` (stereo not given): “inactive”.
Consider `CNC(=O)[C@@H]1CCC(=O)N1`, for which the Potency result is “inactive”.
The same measure for `COCCN(C(=O)c1ccc(OC2CCN(S(=O)(=O)N(C)C)CC2)cc1)C(C)C`: “inactive”; for `Cc1nc(NC(=O)COC(=O)CCc2ccccc2)c(Cl)cc1Cl`: “inactive”.
The same measure for `CC1Cc2nc(SCC(=O)Nc3ccc4c(c3)OCO4)n(-c3ccc(F)cc3)c(=O)c2S1` (stereo not given): “inactive”.
Next, `CCOC(=O)C1=C(CN2CCN(C(=O)c3ccco3)CC2)NC(=O)NC1c1ccccc1` (stereo not given): “inactive”; `O=C(NCCN1CCOCC1)c1ccccc1Cl`: “inactive”.
With `N#CCCN(C(=O)COC(=O)c1ccc2c(c1)NC(=O)CS2)c1ccc2c(c1)OCCO2`, the Potency entry was “inactive”.
The same measure for `O=c1[nH]c2ccccc2cc1CN(CC1CCCO1)S(=O)(=O)c1ccccc1` (stereo not given): “inactive”; for `COc1ccc(C(=O)CC2(C(=O)O)CCCCC2)cc1`: “inactive”.
The same measure for `CCOc1ccc(-c2n[nH]c(=S)n2Cc2ccccc2)cc1`: “inactive”; for `CC1(C(=O)OCC(=O)Nc2ccc(Cl)cn2)CC1(Cl)Cl` (stereo not given): “inactive”; for `CC(O)[C@H]1CNC(=O)C(=O)N1CCc1cccc(F)c1` (stereo not given in full): “inactive”.
In the case of `CCN(CC)S(=O)(=O)c1ccc(C(=O)Nc2nnc(COC)o2)cc1`, the Potency result was “inactive”.
Next, `COC(=O)[C@H](CC(C)C)N(Cc1ccccc1)S(=O)(=O)N(Cc1ccc(OC)cc1)[C@@H](CC(C)C)C(=O)OC`: “inactive”; `C/C=C/C(=O)Nc1cccc(C2=NOC3(C2)C[C@@H](C(N)=O)N(C(=O)c2cc([N+](=O)[O-])cc([N+](=O)[O-])c2C)C3)c1` (stereo not given in full): “inactive”; `CCN(CC)c1c([N+](=O)[O-])c(=O)sc2ccccc12`: “inactive”.
Next, `Cc1cc(C)n2c(SCC#N)nnc2n1`: “inactive”; `Cc1cnc(CNC(=O)CC2C(=O)NCCN2Cc2ccccc2C(F)(F)F)cn1` (stereo not given): “inactive”.
The same measure for `CCc1ccc(N2CC(C(=O)Nc3ccc4c(c3)OCO4)CC2=O)cc1` (stereo not given): “inactive”.
Regarding `CS(=O)(=O)N1CCC(C(=O)Nc2ccccc2)CC1`, the Potency result was “inactive”.
Next, `COc1ccc(N2CCN(C3CCN(S(=O)(=O)c4ccc(F)cc4)CC3)CC2)cc1`: “inactive”; `COc1ccccc1NS(=O)(=O)c1cc(NC(=O)CCc2nc3ccccc3c(=O)[nH]2)ccc1C`: “inactive”; `CCOC(=O)C1=C(C)N(Cc2ccccc2)C(=O)NC1c1ccc(OC)cc1` (stereo not given): “inactive”.
The same measure for `O=C(O)c1cc(N=Nc2c(O)[nH]c3ccc([N+](=O)[O-])cc23)ccc1Cl`: “inactive”.
The same measure for `CC(=O)COc1ccc2c(-c3cccc([N+](=O)[O-])c3)cc(=O)oc2c1`: “inactive”.
For the compound `COc1cccc(CC(=O)n2nc(N)c3cc4ccc(OC)cc4nc32)c1`, the Potency entry is “inactive”.
On to `Cc1noc(C)c1COc1ccc(C(=O)O)cc1`, for which the Potency entry was “inactive”.
Next, `C[C@H]([C@H](O)c1ccccc1)N(C)C(=O)CN`: “inactive”.
